In ChEMBL document CHEMBL4513216, “Probing the Open Global Health Chemical Diversity Library for Multistage-Active Starting Points for Next-Generation Antimalarials” (ACS Infect Dis, 2020):
In all, about 68,000 compounds went through this assay and about 2,700 (4%) showed an effect of 50% or more. The entries come from a sample that favours strong results as a whole.

Test system: Plasmodium berghei
Test: Screen against P. berghei liver stage (PbLuc), transformed with Luciferase, at 2uM
Format: functional, HepG2
Details: tested at 2 uM

Row | SMILES | INHIBITION [%]
1 | CNc1nc(N2CCN(Cc3ccsc3)C(CCO)C2)nc2c1CCC2 (centres undefined) | 35.43
2 | Cc1nsc(NC2CCOC3(CCCCC3)C2)n1 (centres undefined) | 62
3 | CCCOc1cc(C)ccc1NC(=O)N(C)C | -59.32
4 | Cc1nc(-c2cc(C(=O)NCCN3CCOCC3)c3ccccn23)cs1 | -40.36
5 | CSCCc1n[nH]c2c1CN(S(=O)(=O)c1cn(C)c(C)n1)CC2 | 41.07
6 | CCC(CC)(CCO)CNC(=O)c1ccon1 | 34.69
7 | Fc1ccc(OCCCN2CCOC(Cn3cncn3)C2)cc1 (centres undefined) | -20.71
8 | O=C(c1cccnc1)N1CCC2(CC1)CCN(c1ccsc1)C2=O | -8.05
9 | CCC1=NOC(CNCc2cnc(-c3ccccc3C)s2)C1 (centres undefined) | -31.79
10 | O=C(NCCCN1CCOCC1)c1ccnc(OCc2ccccc2)c1 | -47.27
11 | COc1ccc(N(c2ccc(OC)cc2)c2ccc(C(=O)O)s2)cc1 | 14.95
12 | Cc1ccsc1CN1CCc2c(nc(N3CCCCC3C)[nH]c2=O)C1 (centres undefined) | -17.99
13 | CN(C)C1CCCN(C(=O)NCCC(=O)N2CCCCCC2)C1 (centres undefined) | -17.01
14 | O=C(Nc1ccccc1)N1CCn2nnc(COc3cccnc3)c2C1 | 11.72
15 | COCCn1cc2c(n1)C(CNCc1ccsc1)OCC2 (centres undefined) | 30.19
16 | CN(C)C(=O)CCCS(=O)(=O)Cc1cc(Cl)c2c(c1)OCO2 | 27.5
17 | O=C(O)C1CCCN(C(=O)CCn2ccc3c(Cl)cccc32)C1 (centres undefined) | -23.9
18 | COc1cccc(-c2noc3c2CN(c2ncnc4c2CCC4)CC3)c1 | 62.51
19 | CCN(CC)S(=O)(=O)CC(=O)Nc1ccsc1 | 64.08
20 | Cc1cc(C)c2nc(CN3CCC(CN)CC3)cc(O)c2c1 | 51.19
21 | CC(C)c1n[nH]c(C(=O)Nc2ccncc2)c1Br | 29.37
22 | CCSCC(C)NCc1nc(-c2cccnc2)no1 (centres undefined) | -15.07
23 | CN1CC2(CCN(C(=O)c3ccc4c(=O)n(C)cnc4c3)CC2)CC1=O | -7.68
24 | C[C@H](c1ccc(F)cc1)n1c(C2CCC2)n[nH]c1=O | 38.67
25 | CN(Cc1ccco1)C[C@H]1OC[C@@H]2CCN(Cc3ccccn3)C[C@@H]21 | -1.63
26 | COc1ccccc1C(=O)N1CCC(Oc2ccc(C#N)cn2)CC1 | 64.74

Row | SMILES | INHIBITION [%]
27 | CC(C)CN1C[C@@H]2CN(S(=O)(=O)c3cccs3)C[C@@H]2C1=O | 29.85
28 | Cc1cccc(OCCNC(=O)CN2CCc3cncnc3C2)c1 | 51.94
29 | CO[C@H]1CN(C(=O)c2ccc3oc(C)cc3c2)CC[C@@]12CCCO2 | 27.16
30 | CC(C)NC(=O)N1CCC(c2nnc3n2CCNC3)CC1 | 13.28
31 | COc1cccc(-c2cc(NCCO)nc3[nH]ccc23)n1 | 0.51
32 | CCn1cnnc1CNC(=O)N1CCN(c2cccs2)CC1 | 54.85
33 | Cc1ncsc1-c1nc(Cc2cccs2)nn1C1CCN(C)CC1 | 43.44
34 | CCN(C(=O)NCCc1cccc(F)c1F)C(C)CS(C)(=O)=O (centres undefined) | 64.2
35 | CCc1cc(C(F)(F)F)c2c(C)nn(CC(=O)O)c2n1 | 57.33
36 | O=C(NC1CCCCC1)NC1CCCc2c1cnn2CCO (centres undefined) | -39.36
37 | NC(=O)N1CCCC1COC(=O)c1cc(F)ccc1F (centres undefined) | 61.91
38 | NC(=O)C(Cc1ccccc1)NS(=O)(=O)Cc1ccccc1F (centres undefined) | 53.13
39 | Cn1cncc1CN1CCC2(CC1)COCCN(S(C)(=O)=O)C2 | -38.72
40 | COCC(=O)NCCn1ccc2c(OC)cccc21 | 50.32
41 | NC(=O)N1CC(OCc2cccc3ccccc23)C1 | 5.98
42 | Cc1c(Cl)c(C(=O)N2C[C@@H](C(=O)O)[C@H](c3cccnc3)C2)nn1C | 69.71
43 | O=C(C(c1ccc(F)cc1)N1CCCCC1)N1CCn2cncc2C1 (centres undefined) | 50.59
44 | CCOc1c(Br)cc(CNCCc2nnc3n2CCCCC3)cc1OC | 23.16
45 | Nc1ncc(-c2ccc(Cl)cc2)c(C2CCCNC2)n1 (centres undefined) | 37.63
46 | CC(C)c1nc(O)c2nnn(C[C@H]3CCCN(Cc4cccs4)C3)c2n1 | 4.91
47 | CCN1C[C@@H]2CN(S(=O)(=O)c3cccs3)C[C@@H]2C1=O | 62.25
48 | O=C(COCc1ccccc1)N1CCC(OCc2cccnc2)CC1 | 34.34
49 | COC(=O)N1CCCC(NC(=O)NCc2ccc(C)nc2)C1 (centres undefined) | 22.07
50 | CN1CCCC2(CC1)CCN(C(=O)CCc1ccccc1F)CC2 | 50.59
51 | CN(C)CCOCc1cncc2c1CCN(C(=O)c1cscn1)C2 | -30.85
52 | CN(Cc1ccccc1)C1(C(=O)NCC(N)=O)Cc2ccccc2C1 | 6.39

Row | SMILES | INHIBITION [%]
53 | Cc1n[nH]cc1CNCc1cccc(OCC(F)(F)F)c1 | 36.91
54 | CC(C)(C)OC(=O)N1CC(CC(=O)NCc2ccsc2)C1 | 2.9
55 | Cc1cccc(CN2C(=O)C[C@H]3[C@@H]2CCN3CC2CC2)n1 | 3.86
56 | COCCN1C(=O)[C@@H]2CC[C@H]1CN(C(=O)COc1ccc(F)c(Cl)c1)C2 | 38.83
57 | Cc1cnn(CC2CCCCN2C(=O)CN(C)C2CC2)c1 (centres undefined) | 21.31
58 | CCc1[nH]c2c(CNC(=O)C3CNC(=O)C3)cc(C)cc2c1C (centres undefined) | 53.05
59 | CSc1ccccc1CN1C[C@@H]2CC[C@H]1CN(Cc1[nH]cnc1C)C2 | 8.26
60 | CC(NC(=O)COc1nc(C(C)(C)C)no1)c1ccco1 (centres undefined) | 1.22
61 | CO[C@@H]1CCN(C(=O)Cc2ccc(F)cc2)[C@@H]1Cc1cccnc1 | -16.75
62 | CCO[C@@H]1CO[C@@]2(CCCN(S(=O)(=O)c3ccccc3)C2)C1 | 32.66
63 | O=C(NCc1ccoc1)Nc1cc(C(F)(F)F)c[nH]c1=O | -7.02
64 | Cc1nnc2n1CCN(C(=O)c1cnc3c(cnn3C(C)C)c1)C2 | 17.48
65 | NC(=O)CN1CCC(C(=O)NCCn2cc(Cl)cn2)CC1 | -10.84
66 | CC(C)(C)NC(=O)NC(=O)CN1C=Nc2ccccc2S1(=O)=O | 13.24
67 | O=C(NC[C@]1(O)CCN(Cc2ccsc2)C[C@H]1O)c1c[nH]cn1 | 69.45
68 | CC1(C)CNC(=O)c2nc(C3CCN(C(=O)C4CC4)CC3)[nH]c2C1 | 33.4
69 | CN(C)c1cc(C(=O)NCC2(c3cccc(F)c3)CCOCC2)ccn1 | 15.38
70 | CCc1cnc(NC2CCc3c(ccc(=O)n3C)C2)nc1 (centres undefined) | -17.39
71 | c1cnnc(N[C@@H]2CC[C@@H]3CN(Cc4c[nH]c5ccccc45)C[C@@H]32)c1 | -2.96
72 | O=c1ccc(-n2ccnc2)nn1CCNS(=O)(=O)c1ccc(Cl)s1 | -54.51
73 | COCCc1noc(CN2CCOC(Cn3nc(C)cc3C)C2)n1 (centres undefined) | -85.26
74 | O=C1Nc2ccccc2CC12CCCN2Cc1ccc(F)cc1 (centres undefined) | -0.14
75 | CC1CCc2nc(O)c(C(=O)NCCCN3CCN(C)CC3)cc2C1 (centres undefined) | 68.39
76 | c1cnc(NCCCOC2CCOCC2)nc1 | 74.34
77 | CC(C)c1nc(C2CCCN(C(=O)CCn3cncn3)C2)no1 (centres undefined) | 64.16
78 | Cc1cnc(N2CC3(CCN(C(=O)c4ccoc4)C3)C2)nc1 | -18.49

Row | SMILES | INHIBITION [%]
79 | COCC(NC(=O)c1ccco1)c1cccc(C(F)(F)F)c1 (centres undefined) | 39.45
80 | CC(C)=CCN1CCN(S(=O)(=O)c2cn(C)cn2)[C@H]2CS(=O)(=O)C[C@H]21 | 50.98
81 | CS(=O)(=O)c1nccn1Cc1ccncc1 | -52.32
82 | O=S(=O)(N1CCOCC1)N1CCC(Oc2cnccn2)CC1 | -7.91
83 | COc1ccc2[nH]cc(-c3ccnc(NC4CCCC4)n3)c2c1 | -4.95
84 | O=C1[C@@H]2CN(C3CCOCC3)C[C@H]2CCN1CC1CC1 | 27.65
85 | CC1CN(C(=O)c2cnn(-c3ccccn3)c2C(C)C)CC(C)(C)O1 (centres undefined) | -4.15
86 | Cc1cc(C(=O)N2CCCC(c3ccc(C(=O)O)cc3)C2)c(C)o1 (centres undefined) | -56.9
87 | CCC(NC1Cc2ccccc2C1)c1ccc(S(C)(=O)=O)cc1 (centres undefined) | 10.02
88 | Cc1csc2c(=O)n3c(nc12)CCN(C(=O)c1ccccn1)CC3 | -25.54
89 | Cc1cccc(COC[C@@]23CCC[C@@H]2CN(S(=O)(=O)N(C)C)C3)n1 | 31.96
90 | Cc1cc(C)c(S(=O)(=O)Nc2cccc3c2OCCO3)cc1C(=O)O | -49.16
91 | Cc1cc(NCc2cc3n(n2)CCCN(S(C)(=O)=O)C3)ncn1 | -14.84
92 | NC(=O)N1CCC2(CCN(C(=O)c3cccnc3)CC2)C1 | -14.06
93 | CCc1ccc(NC(=O)N2C[C@@H]3C[C@H](C(=O)NC4CCC4)[C@H](C2)O3)cc1 | 25.08
94 | CCN1CCN(C(=O)C(C)n2cc(Br)cn2)CC1 (centres undefined) | 1.77
95 | CC(C)NC(=O)Cn1cc(-c2ccccc2)cn1 | -42.92
96 | Cc1nn(C)c2cn(C(C)C(=O)NCc3ccncc3)nc12 (centres undefined) | 22.13
97 | COc1ccc2c(OCC(=O)NC(C)(C)C)ccnc2c1 | -3.8
98 | O=C([C@@H]1CCCN1c1nccc(Nc2ccccc2)n1)N1CCCCC1 | -16.43
99 | c1ccc(CO[C@H]2CC[C@H]3[C@H]2OCCN3CCN2CCCCC2)nc1 | 27.42
100 | Cc1sc(-c2ccco2)nc1C(=O)N(CC1CCOC1)C1CC1 (centres undefined) | -33.43
101 | NCc1cccc(-c2cccnc2C(=O)NCCCN2CCOCC2)c1 | 3.63
102 | COC(=O)c1sc(C(NC(=O)c2ccccc2)C2CC2)nc1C (centres undefined) | -13.12
103 | O=C(c1c[nH]c2ccccc2c1=O)N1CCSCC1 | 40.47
104 | Cn1cc(CN2C[C@H]3CCC[C@@]3(COc3ccccn3)C2)cn1 | 4.38
